# PubChem BioAssay (NCATS)
# Several values for one entry are separate records, joined by “and”; a condition that tells them apart may be missing. Identical values can stand only once. Results filed as inconclusive are left out. Entries that show only a call come without a potency. Activity calls are given as the source filed them. Calls follow the shape of the full dose curve.
# Columns and labels:
# [1] = Cytotoxicity counterscreen for inhibitors of SARS-CoV-2 cell entry (AID 1645845); details: cell viability (SARS-CoV-2 entry assay cells); series mostly up to 57.1 µM; also: nearly all actives have a fitted effect of over 50% in size
# Outline: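 Counterscreen run in the same HEK293-ACE2 line as the pseudotyped-particle entry assay, without particles. Viability after 48 h at 37 C was read as ATP luminescence, scaled between cell-containing and cell-free wells.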
# [2] = Primary qHTS to identify inhibitors of SARS-CoV-2 cell entry (AID 1645846); details: SARS-CoV-2 pseudovirus cell entry assay, luminescence; activity change, negative = inhibition: at 57.1 µM (top of the series) unless noted; series mostly up to 57.1 µM; also: nearly all actives have a fitted effect of over 45% in size
# Outline: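 Luminescence readout (Bright-Glo luciferase) 48 h after pseudoparticle addition. HEK293-ACE2 cells, 1500/well; compound pre-incubation 1 h; Normalized to spike PP and bald PP.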
# Potency is read from the fitted curve at half-maximal effect.
Compound,Potency [1],Potency [2],"activity change, negative = inhibition [2]"
CCc1c(C)[nH]c2c1C(=O)C(CN1CCOCC1)CC2 (stereo not drawn),inactive,inactive,
O=C(O)CNC(=O)CNC(=O)CNC(=O)CSC(=O)c1ccccc1,inactive,,1.66%
C#Cc1cccc(Nc2ncnc3cc(OC)c(OCCCCCCC(=O)NO)cc23)c1,10 µM (active),inactive,
OCCn1cc(-c2cnc3nnn(Cc4ccc5ncccc5c4)c3n2)cn1,inactive,inactive,
Fc1cc(-c2cccc3ncc(-c4cnn(C5CCNCC5)c4)nc23)cc(F)c1CN1CCOCC1,31.6 µM (active),12.6 µM (active),
CC(C)c1ccccc1Cc1cc(C(=O)Nc2ccc(S(=O)(=O)c3ccccc3C(C)(C)C)cc2)c(O)c(O)c1O,inactive,inactive,
CC(C)C[C@H](NC(=O)[C@@H](O)[C@H](N)Cc1ccccc1)C(=O)O,inactive,,-29.5%
Cn1c(NCCN(CCO)CCCc2ccc([N+](=O)[O-])cc2)cc(=O)n(C)c1=O,inactive,,-16.7% and 1.27%
CCOc1cc(NC(C)=O)ccc1C(=O)OC,inactive,inactive,
CCCCCCCCCCCCCC(=O)N[C@H](CO)[C@H](O)c1ccc([N+](=O)[O-])cc1,inactive,inactive,
CCCCCN(CCC12CC3CC(CC(C3)C1)C2)C(=O)NCCCc1ccncc1,inactive,,-12.6%
CC(C)(C)c1nnc(NS(=O)(=O)c2ccccc2)s1,inactive,inactive,
COc1nc(C)cnc1NS(=O)(=O)c1cccnc1-c1ccc(-c2nnco2)cc1,inactive,inactive,
Cc1ccnc(NS(=O)(=O)c2ccc(NC(=O)Nc3ccc(S(=O)(=O)Nc4nccc(C)n4)cc3)cc2)n1,inactive,,-16.3%
COc1cc2ncnc(-n3nc(-c4ccccn4)nc3N)c2cc1OC,inactive,,-6.12%
COc1ccc2cc(CCC(C)=O)ccc2c1,inactive,inactive,
Clc1ccc2ncc(-c3cccc(NC4CNC4)n3)n2c1,inactive,,-15.1%
COc1cccc(OC)c1-c1cc(C(=O)NC2(C(=O)O)C3CC4CC(C3)CC2C4)nn1-c1ccnc2cc(Cl)ccc12 (stereo not drawn),inactive,inactive,
C[C@@H](Oc1cc(-c2cnn(C3CCNCC3)c2)cnc1N)c1c(Cl)ccc(F)c1Cl,25.1 µM (active),11.2 µM (active),
CC(=O)N[C@@H](Cc1ccc(O)cc1)C(=O)O,inactive,inactive,

Compound,Potency [1],Potency [2],"activity change, negative = inhibition [2]"
CC1=C(C/C=C(\C)CCC[C@H](C)CCC[C@H](C)CCCC(C)C)C(=O)c2ccccc2C1=O,inactive,inactive,
CS(=O)(=O)Nc1ccc([N+](=O)[O-])cc1Oc1ccccc1,inactive,,-13.1% and -8.45%
O=C(O)c1ccc2cc(-c3ccc(O)c(C45CC6CC(CC(C6)C4)C5)c3)ccc2c1,3.16 µM (active),1.58 µM (active),
CCN(CC)CCn1c(=O)c(Cc2ccc(OC)cc2)nc2ccccc21,inactive,,-28.6%
CCc1cc(Nc2nccc(-c3c(-c4ccc(OC)c(C(=O)Nc5c(F)cccc5F)c4)nc4ccccn34)n2)c(OC)cc1N1CCC(N2CCN(S(C)(=O)=O)CC2)CC1,inactive,inactive,
C[C@@H]1CCN(C(=O)CC#N)C[C@@H]1N(C)c1ncnc2[nH]ccc12,inactive,,-1.42%
CNCc1ccc(-c2[nH]c3cc(F)cc4c3c2CCNC4=O)cc1,inactive,,-28.3%
c1ccc(-c2nn3c(c2-c2ccnc4cc(OCCN5CCOCC5)ccc24)CCC3)nc1,inactive,,3.16%
CC1(C)CCC(c2ccc(Cl)cc2)=C(CN2CCN(c3ccc(C(=O)NS(=O)(=O)c4ccc(N[C@H](CCN5CCOCC5)CSc5ccccc5)c(S(=O)(=O)C(F)(F)F)c4)cc3)CC2)C1,inactive,inactive,
COc1c(N2CCNC(C)C2)c(F)cc2c(=O)c(C(=O)O)cn(C3CC3)c12 (stereo not drawn),inactive,,-3.63% and -6.19%
CS(=O)(=O)c1ccc(C(=O)Nc2ccc(Cl)c(-c3ccccn3)c2)c(Cl)c1,inactive,,-12.8% and -5.84%
O=C(Nc1ccc(OC(F)(F)F)cc1)c1sccc1NCc1ccnc2ccccc12,inactive,,-18%
Cn1c2cc(S(C)=O)sc2c2cnn(Cc3cccc(N)c3)c(=O)c21 (stereo not drawn),inactive,,-23.3%
CCCCC(CC)COC(=O)c1ccc(N(C)C)cc1 (stereo not drawn),inactive,,4.94%
CN1[C@@H]2CC[C@H]1CC(OC(=O)C(O)c1ccccc1)C2 (stereo partly drawn),inactive,,-6.45%
COc1ccc(CC2SC(=O)NC2=O)cc1C(=O)NCc1ccc(C(F)(F)F)cc1 (stereo not drawn),inactive,,-1.76%
CC(C)c1ccc2c(c1)c(SC(C)(C)C)c(CC(C)(C)C(=O)O)n2Cc1ccc(Cl)cc1,inactive,inactive,
CC(=O)OCCN1C(=O)c2c(C)nc3ccc(S(=O)(=O)N4CCOCC4)cc3c2C1=O,inactive,,2.17%
CC[C@H](Nc1ncnc2nc[nH]c12)c1nc2cccc(F)c2c(=O)n1-c1ccccc1,inactive,,-11%
